Source: PubChem (Broad Institute)
Sampled rows, rich in hits. Any-hit rate of the full collection: about 1.8%.
F508del corr: CFTR F508del correction in bronchial cells; CFBE cells, YFP halide quenching; stimulated with forskolin plus potentiator P3; % fluorescence drop versus neutral controls; activity (quench increase), % at 7.58 µM; 0.36% of 350,000 active;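 active means mean added fluorescence quench of at least 8% versus neutral control, with both replicates also reaching 8%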;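 further: cells transiently co-express mutant CFTR-F508del with the halide-sensitive YFP; corrector assay measuring rescue of mutant channel to the surface after 24 h compound exposure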
PAX8 inh HTS: lowers PAX8-driven luciferase in RMG-I cells. RMG-I TPO-luciferase reporter, SteadyGlo, 24 h. inhibition, % at 12.6 µM. 1.2% of 360,000 active. AID 652154;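 active means mean replicate inhibition at least 60% with every replicate also reaching 60%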;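 further: luciferase light reporting Pax8 driven TPO promoter activity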
LGR2 inh: Drosophila LGR2 receptor signaling inhibition. HEK293 LGR2, CRE-luciferase, bursicon-stimulated, 4 h. inhibition, % at 9.99 µM. 0.35% of 380,000 active;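 active means drop in luminescence signal, shown as inhibition above about 50% in the replicate tests, limit read from the data, passing the limit was not always enough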;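 further: agonist challenge used bursicon conditioned medium at about half maximal strength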
EWS-Fli inh: inhibitors of EWS/Fli oncoprotein transcriptional activity | A673 NR0B1-luciferase reporter, viability-normalised | inhibition, % at 12.6 µM | 0.67% of 350,000 active | AID 651661;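 active means mean inhibition of at least 50% after viability correction, with every replicate also passing that limit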;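 further: firefly luciferase signal divided by Alamar Blue viability fluorescence both relative to DMSO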
Large screens that a line does not name were inactive.

C[C@H](CO)N1C[C@H](C)[C@H](CN(C)S(=O)(=O)c2ccc(Cl)cc2)OCCCC[C@H](C)Oc2ccc(NS(=O)(=O)c3ccc(Cl)cc3)cc2C1=O	PAX8 inh HTS 80.5
C[C@@H]1CN([C@@H](C)CO)C(=O)c2cc(NS(=O)(=O)c3ccc(Cl)cc3)ccc2O[C@@H](C)CCCCO[C@H]1CN(C)S(=O)(=O)c1ccc(Cl)cc1	none
Cc1ccc(NC(=O)c2ccc(S(=O)(=O)N(C)c3ccccc3)cc2)cc1S(=O)(=O)N1CCOCC1	PAX8 inh HTS 65
COc1ccc(-c2cc(=O)c3ccc(O)cc3o2)cc1	none (no result: PAX8 inh HTS)
O=C(C[C@H]1CC[C@H]2[C@@H](COC[C@@H](O)CN2Cc2ccc3c(c2)OCO3)O1)Nc1ccc(-c2ccccc2)cc1	PAX8 inh HTS 87
Cc1c(Nc2ccc3nonc3c2[N+](=O)[O-])c(=O)n(-c2ccccc2)n1C	none
COC(=O)C1=C(C)N(Cc2cccc(C(F)(F)F)c2)C(=NCC2CC2)NC1c1cccc(C(F)(F)F)c1 (configuration not stated)	PAX8 inh HTS 89.4
Cc1cccc(CC(=O)NCCN2CCOCC2)c1	none
CNC[C@@H]1Oc2c(NC(=O)NC3CCCCC3)cccc2C(=O)N([C@H](C)CO)C[C@@H]1C	none
CCOC(=O)C1=CN(Cc2cccc(I)c2)S(=O)(=O)N(C)C1C (configuration not stated)	F508del corr 12.3
CN(Cc1ccccc1)C1=CC(=[N+]2CCCCC2)CC(C)(C)C1	PAX8 inh HTS 74.3
CC(=O)O[C@H]1C(=O)[C@@]2(C)C([C@H](OC(=O)c3ccccc3)[C@]3(O)C[C@H](OC(=O)[C@H](O)[C@@H](NC(=O)c4ccccc4)c4ccccc4)C(C)=C1C3(C)C)[C@]1(OC(C)=O)CO[C@@H]1C[C@H]2O (some centres not stated)	F508del corr 17.9, EWS-Fli inh 54.5 (no result: PAX8 inh HTS)
C[C@H](CO)N1C[C@H](C)[C@@H](CN(C)CC2CCCCC2)Oc2ccc(NC(=O)Nc3ccc4c(c3)OCO4)cc2CC1=O	PAX8 inh HTS 90.2
Nc1ncnc2c1ncn2[C@@H]1O[C@H](CO)[C@@H](O)[C@H]1O	none
CC(Sc1nc2c(N)ncnc2n1CCOc1ccccc1)C(=O)O (configuration not stated)	none
CCN(CC)CCOC(=O)/C=C/c1ccccc1	none
Cc1ccc(C)c(S(=O)(=O)N2CCN(Cc3ccc(O)c4ncccc34)CC2)c1	PAX8 inh HTS 73
CCOc1ccc(S(=O)(=O)N(CC(=O)NCc2cccnc2)c2ccc(F)cc2)cc1	none
CNc1cncc(-c2cc(C)c(O)c(C)c2)n1	EWS-Fli inh 52.3
Cc1ccc2nc(-c3ccc4c(c3)NC(=O)CO4)cn2c1	none
CCCCN1C=CC(=C2N=c3cccc([N+](=O)[O-])c3=N2)C=C1	none
CCOc1ccc(-n2c(=S)sc3c(=O)[nH]c(SCC(=O)NCC4CCCO4)nc32)cc1 (configuration not stated)	PAX8 inh HTS 110
CC(C)c1nnc(NC(=O)c2ccc3c(c2)OCO3)s1	LGR2 inh 74, EWS-Fli inh inconclusive
COc1cccc(C#Cc2ccc([C@H]3[C@H](C#N)N(C(=O)C4CCCC4)[C@H]3CO)cc2)c1	none (no result: PAX8 inh HTS)
Cc1ccc(C(=O)CCC(=O)OCC(=O)Nc2ccccc2SCC#N)cc1	none
Cc1ccc(S(=O)(=O)Nc2ccc3c(c2)C(=O)N([C@H](C)CO)C[C@H](C)[C@@H](CN(C)S(=O)(=O)c2ccc(F)cc2)OCCCC[C@H](C)O3)cc1	PAX8 inh HTS 85.5
CN(C)c1ccc(-c2csc(C(C)(O)c3ccccc3)n2)cc1 (configuration not stated)	none
CCN1C(=O)[C@H]2[C@@H](c3ccc(-c4ccc(Cl)c(Cl)c4)cc3)N[C@@](C)(C(=O)OC)[C@H]2C1=O	F508del corr 8.2
C[C@H](CO)N1C[C@H](C)[C@@H](CN(C)C(=O)Nc2cc(F)ccc2F)Oc2cc(C#CC3CCCC3)ccc2S1(=O)=O	none (no result: LGR2 inh)
Cc1ccc([N+](=O)[O-])cc1NC(=O)c1ccc2c(c1)OCO2	none
CCOc1ccc(OCCC(=O)NNC(=O)c2nn(C)c(=O)c3ccccc23)cc1	none
COc1ccc(-c2nsc3c(N4CCCCC4)ncnc23)cc1	PAX8 inh HTS 75.5 (no result: F508del corr, LGR2 inh, EWS-Fli inh)
COc1ccc2c(C)c(Cl)c(=O)oc2c1	none (no result: F508del corr, PAX8 inh HTS, EWS-Fli inh)
Cc1ccccc1C(=O)N[C@H](C(=O)N1CCC[C@H]1C(=O)NC1CCCC1)c1ccccc1	none
Cn1nc(C(=O)NNC(=O)CCOc2ccc(C(C)(C)C)cc2)c2ccccc2c1=O	F508del corr 10
O=C(Nc1ccc2c(c1)OCCO2)c1ccc(Cl)cc1Cl	LGR2 inh 52
C[C@@H]1CCCCO[C@H](CN(C)Cc2ccc(C(F)(F)F)cc2)[C@H](C)CN([C@H](C)CO)C(=O)c2cc(NS(=O)(=O)c3cccs3)ccc2O1	PAX8 inh HTS 99
COc1cccc(C(=O)c2c[nH]c(C(=O)NCCCN3CCOCC3)c2)c1	F508del corr 14.5
